This note sets out measurements from PubChem BioAssay (Tox21).

Values without a mark were called inactive. Inconclusive results are not listed. Calls of active or inactive are those of the source. The call rests on the fitted dose curve.

For assay [1], the target named is Acetylcholinesterase (Homo sapiens) (UniProt P22303). Put plainly: Acetylcholinesterase (AChE) small molecule antagonists: colormetric cell-based qHTS assay (AID 1347395). Further: nearly all actives have a fitted effect of over 30% in size. The procedure, abridged: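 Neuroblastoma line SH-SY5Y supplied the enzyme; cells were preincubated with compound for 30 min at 37 C and 5% CO2. Acetylthiocholine with DTNB was then added for 90 min at 37 C, and thiocholine was measured by colour.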
(In qHTS, concentration-response curves come from the screen itself.)

The target is the same in assay [2]. Put plainly: Acetylcholinesterase (AChE) small molecule antagonists: enzyme-based qHTS assay (AID 1347397). Further: nearly all actives have a fitted effect of over 55% in size. The conditions noted are these: Potency: AChE enzyme activity inhibition; outcome: AChE enzyme activity inhibition. In outline:
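Colorimetric DTNB read-out of thiocholine released from acetylthiocholine by recombinant human AChE (50 mU/mL as dispensed). Compounds were preincubated 30 min at RT before substrate/DTNB addition, with a 10 min RT reaction.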

Assay [3] shares this target. Kind of assay: Acetylcholinesterase (AChE) small molecule antagonists: fluorescence cell-based qHTS assay (AID 1347398). Further: nearly all actives have a fitted effect of over 50% in size. The conditions noted are these: Potency: AChE activity; outcome: AChE activity. The procedure, abridged: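 SH-SY5Y, 2,000 cells/well, attached overnight; cmpd 30 min 37 C; acetylthiocholine/Thiolite Green cocktail 40 min RT; fluorescence Ex/Em 490/520 nm.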
Potency means the concentration at half of the fitted maximal effect.

Sequence of Acetylcholinesterase (Homo sapiens) (P22303 whole entry, looked up): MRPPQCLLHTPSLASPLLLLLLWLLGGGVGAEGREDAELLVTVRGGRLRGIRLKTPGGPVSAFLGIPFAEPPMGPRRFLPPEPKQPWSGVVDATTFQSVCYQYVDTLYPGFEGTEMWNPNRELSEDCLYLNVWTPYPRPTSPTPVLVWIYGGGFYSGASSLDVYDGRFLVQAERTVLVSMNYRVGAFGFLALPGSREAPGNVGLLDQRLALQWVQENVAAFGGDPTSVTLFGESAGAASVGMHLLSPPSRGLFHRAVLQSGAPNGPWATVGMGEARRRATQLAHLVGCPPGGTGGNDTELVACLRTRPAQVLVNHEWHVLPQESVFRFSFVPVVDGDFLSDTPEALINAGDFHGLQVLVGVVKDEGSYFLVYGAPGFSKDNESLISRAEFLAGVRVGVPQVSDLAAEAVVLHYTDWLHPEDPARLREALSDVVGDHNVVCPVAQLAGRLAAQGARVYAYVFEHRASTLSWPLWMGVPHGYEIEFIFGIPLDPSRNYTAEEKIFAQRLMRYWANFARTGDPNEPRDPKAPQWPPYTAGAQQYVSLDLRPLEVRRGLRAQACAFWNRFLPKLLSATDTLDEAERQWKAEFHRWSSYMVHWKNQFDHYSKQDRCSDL

In the case of `COc1ccc(OC)c(C(O)CNC(=O)CN)c1` (stereo unspecified), the Potency entry in assay [1], in assay [2] and in assay [3] was “inactive” in each case.
Consider `O=C(O)CCc1nc(-c2ccccc2)c(-c2ccccc2)o1`, for which the Potency entry in assay [1], in assay [2] and in assay [3] was “inactive” throughout.
With `CCN(C(=O)c1cc(C)cc(OC[C@H](C)Nc2ccncc2)c1)C(C)C`, the Potency in assay [1] is 12.5 µM (active); in assay [2], 22.2 µM (active); in assay [3], 6.26 µM (active).
As for `CNCCCN1c2ccccc2CCc2ccccc21`, the Potency result in assay [1], in assay [2] and in assay [3] was “inactive” throughout.
Consider `CN(C)C(=O)C1(N2CCCCC2)CCN(CC[C@@]2(c3ccc(Cl)c(Cl)c3)CN(C(=O)c3ccccc3)CCO2)CC1`, for which the Potency in assay [1] is 33.2 µM (active); in assay [2] it was 16.7 µM (active); in assay [3], 4.69 µM (active).
As to `CC(C(=O)O)c1cccc(C(=O)c2ccccc2)c1` (stereo unspecified), the Potency entry in assay [1], in assay [2] and in assay [3] was “inactive” in each case.
In the case of `CCOC(=O)c1c(N)sc2c1CCN(Cc1ccccc1)C2`, the Potency in assay [1] was 12.3 µM (active); in assay [2] it was 24.5 µM (active); in assay [3], 12.3 µM (active).
On to `CC[C@]1(O)C[C@@H]2CN(CCc3c([nH]c4ccccc34)[C@@](C(=O)OC)(c3cc4c(cc3OC)N(C)[C@H]3[C@@](O)(C(=O)OC)[C@H](OC(C)=O)[C@]5(CC)C=CCN6CC[C@]43[C@@H]65)C2)C1`, for which the Potency entry in assay [1], in assay [2] and in assay [3] was “inactive” in each case.
For `CCCO[Si](OCCC)(OCCC)OCCC`, the Potency result in assay [1], in assay [2] and in assay [3] was “inactive” throughout.
Consider `CCC(C)C(C)=O` (stereo unspecified), for which the Potency result in assay [1], in assay [2] and in assay [3] was “inactive” each time.
As for `CCCOCCO`, the Potency result in assay [1], in assay [2] and in assay [3] was “inactive” in each case.
For `CC(C)c1nnc2ccc(-c3ocnc3-c3cc(F)ccc3F)cn12`, the Potency result in assay [1], in assay [2] and in assay [3] was “inactive” in each case.
For the molecule `O=C1CN(/N=C/c2ccc([N+](=O)[O-])o2)C(=O)N1`, the Potency entry in assay [1], in assay [2] and in assay [3] was “inactive” throughout.
As for `CC(N)C12CC3CC(CC(C3)C1)C2` (stereo unspecified), the Potency result in assay [1], in assay [2] and in assay [3] was “inactive” each time.
For the molecule `CCOc1ccc2nc(N)sc2c1`, the Potency result in assay [1], in assay [2] and in assay [3] was “inactive” each time.
On to `CCCC(=O)c1cc(O)c(O)cc1O`, for which the Potency entry in assay [1], in assay [2] and in assay [3] was “inactive” each time.
For the molecule `CC1(C)[C@H](C(=O)O)N2C(=O)C[C@H]2S1(=O)=O`, the Potency entry in assay [1], in assay [2] and in assay [3] was “inactive” in each case.
As to `CN(C)CCCN(C)CCCN(C)C`, the Potency result in assay [1], in assay [2] and in assay [3] was “inactive” in each case.
As for `CS(=O)(=O)c1ccc([C@@H](O)[C@@H](CF)NC(=O)C(Cl)Cl)cc1`, the Potency result in assay [1], in assay [2] and in assay [3] was “inactive” throughout.
For the molecule `CNc1ccc([N+](=O)[O-])cc1`, the Potency entry in assay [1], in assay [2] and in assay [3] was “inactive” throughout.
For `Cc1ccc([N+](=O)[O-])cc1S(=O)(=O)O`, the Potency entry in assay [1], in assay [2] and in assay [3] was “inactive” throughout.
As to `CSc1c(Cl)c(Cl)c(Cl)c(Cl)c1Cl`, the Potency result in assay [1], in assay [2] and in assay [3] was “inactive” each time.
As to `O=C1c2ccccc2C(=O)N1CCc1noc(-c2ccc(CN3CCCCCC3)s2)n1`, the values for the Potency in assay [1], in assay [2] and in assay [3] were 6.51 µM (active), 23.1 µM (active) and 3.26 µM (active), respectively.
For `CC(C)NCC(O)COc1ccc(CC(N)=O)cc1` (stereo unspecified), in that order: “inactive”, “inactive” and “inactive”.
For `C=CC(=O)CCCCC`, in that order: “inactive”, “inactive” and “inactive”.
For `CC(C)NC[C@@H](O)COc1ccc(CC(N)=O)cc1`, in that order: “inactive”, “inactive” and “inactive”.
As for `Cc1cc(O)c(Cl)cc1C`, the Potency entry in assay [1], in assay [2] and in assay [3] was “inactive” throughout.
`O=C(O)Cc1cccc2ccccc12`: the Potency entry in assay [1], in assay [2] and in assay [3] was “inactive” throughout.
For `COc1ccc(CCN(C)CCCC(C#N)(c2ccc(OC)c(OC)c2)C(C)C)cc1OC` (stereo unspecified), the Potency entry in assay [1], in assay [2] and in assay [3] was “inactive” throughout.
For `CC1(C)S[C@@H]2[C@H](NC(=O)COc3ccccc3)C(=O)N2[C@H]1C(=O)O`, the Potency entry in assay [1], in assay [2] and in assay [3] was “inactive” each time.
Consider `CCCC(=O)Nc1ccc(OCC(O)CNC(C)C)c(C(C)=O)c1` (stereo unspecified), for which the Potency entry in assay [1], in assay [2] and in assay [3] was “inactive” throughout.
Take `c1ccc(SSc2ccccc2)cc1`: the Potency entry in assay [1], in assay [2] and in assay [3] was “inactive” in each case.
